This is an account of results in PubChem BioAssay (NCI).

Structures are written as SMILES. The panel holds about 83,000 compounds, 20% with a hit somewhere; the sample as a whole holds those more often.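 Values shown are percent growth following 48 h exposure of cells in 96-well plates to a single concentration of compound; below 10 was considered active.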 Active and inactive are the calls of the source.

The assay deals with SK-OV-3 ovarian. As to the kind of experiment: NCI-60 one-dose screen, 48 h (100 = growth as untreated, 0 = no growth, -100 = all killed). Conditions: 10 µM.
On to `CN1CCN(c2ccc(Nc3nc(N4CCN(S(=O)(=O)c5ccc(F)cc5)CC4)c4sccc4n3)cc2)CC1`, for which the growth is -87.2% (active).
`CCCCCc1ccc(S(=O)(=O)Nc2cc(-c3csc(N(C)C(C)=O)n3)ccc2N2CCN(C)CC2)cc1`: the growth was 21.4% (inactive).
With `CN1CCN(c2ccc(Nc3nc(NCCCNC(=O)C4CCCCC4)c4sccc4n3)cc2)CC1`, the growth was 98% (inactive).
The value for `N[C@@H](CSSC[C@H](N)C(=O)Nc1ccc(OCC2CCCC2)cc1)C(=O)Nc1ccc(OCC2CCCC2)cc1` was -97.9% (active).
The value for `COc1ccc2nc(Cl)c(-c3cc(-c4ccccc4)nc(=O)[nH]3)cc2c1` was 108% (inactive).
The figure for `O=C(Nc1ccc(OCc2ccccc2)cc1)Nc1ccc(Cl)c(C(F)(F)F)c1` is -29.7% (active).
Regarding `COc1ccc2[nH]c(O)c(N=NC(=O)COc3ccc(NC(=O)Nc4ccc(Cl)cc4)cc3)c2c1`, the growth was 49.6% (inactive).
`Cc1cc2c(c(O)c1Br)-c1ncoc1C(=O)[C@]1(C)CC[C@H](C(C)C)[C@H]21`: the growth is 57% (inactive).
The figure for `CCN1CCN(c2ccc(NC(=O)Nc3ccc4c(c3F)CCN4c3ccnc(C(=O)NC)c3)cc2C(F)(F)F)CC1` is 103% (inactive); for `O=C1Nc2ccc(F)cc2/C1=C/c1cccc(OCc2ccccc2)c1` it is 66.7% (inactive).
The figure for `Cc1ccc(NC(=O)c2ccc(-n3c(=O)[nH]c4ccccc4c3=O)cc2)cc1` is 82.5% (inactive).
The value for `O=C(Nc1ccncc1)c1ccc(-n2c(=O)[nH]c3ccccc3c2=O)cc1` was 99.3% (inactive); that for `Cc1ccc(-c2cc(-c3cc4ccccc4nc3Cl)[nH]c(=S)n2)cc1` was 74.2% (inactive); that for `O=C(c1ccc(Cl)cc1)C1[C@H](c2ccc(Br)cc2)[C@@H](c2ccccc2)NC12C(=O)Nc1ccc(Cl)cc12` (some centres undefined) was 11.5% (inactive).
`O=C(O)CCCCCCCCCCN1C(=O)/C(=C/c2cnc(-c3ccc(Cl)cc3)s2)SC1=S`: the growth was 3.51% (active).
On to `CN1CCN(c2ccc(Nc3nc(N4CCN(S(=O)(=O)c5ccc(Cl)cc5)CC4)c4sccc4n3)cc2)CC1`, for which the growth was 116% (inactive).
As to `CN1CCN(c2ccc(C(=O)/C=C/c3cc(Br)ccc3F)cc2)CC1`, the growth was 44.4% (inactive).
The figure for `O=c1nc(-c2ccccc2)cc(-c2cc3ccccc3nc2Cl)[nH]1` is 84.8% (inactive).
On to `CC1=C2C(=C[C@@](C)(CO)[C@@H]2O)/C(=N\N)[C@](C)(O)C12CC2`, for which the growth is -24.7% (active).
For the compound `O=C(c1ccc(O)cc1)C1[C@H](c2ccc(Br)cc2)[C@@H](c2ccccc2)NC12C(=O)Nc1ccc(Br)cc12` (some centres undefined), the growth is 13.2% (inactive).
The figure for `COc1ccc(C=CC(=O)c2ccc(-n3c(C)nc4c(cnn4-c4ccccc4)c3=O)cc2)cc1` is 123% (inactive).
The figure for `O=C(c1ccc(O)cc1)C1[C@H](c2ccccc2Br)[C@@H](c2ccccc2)NC12C(=O)Nc1ccc(Cl)cc12` (some centres undefined) is 29.6% (inactive); for `O=C(c1ccccc1)n1ccc(-c2cc3cc(Br)ccc3oc2=O)n1` it is 12.5% (inactive).
Take `C#Cc1ccc(S(=O)(=O)Nc2cccc(-c3csc(NC(C)=O)n3)c2)cc1`: the growth is 88.9% (inactive).
Consider `O=C(N/N=C/c1ccc(-c2cccc([N+](=O)[O-])c2)o1)c1[nH]c2ccc(Br)cc2c1-c1ccccc1`, for which the growth is 32.2% (inactive).
The figure for `O=C(Nc1nc2ccc([N+](=O)[O-])cc2s1)Nc1cc(Cl)ccc1I` is -9.56% (active).
Turning to `C=C(c1ccc(OC)c(N)c1)c1cc(C)nc2ccccc12`, the growth was 21.7% (inactive).
The figure for `CNC(=O)c1cccc(N2CCc3c2ccc(NC(=O)Nc2ccc(N4CCN(C)CC4)c(C(F)(F)F)c2)c3F)c1` is 45.3% (inactive); for `COc1ccc([C@H]2C(C(=O)c3ccc(Cl)cc3)C3(N[C@@H]2c2ccccc2)C(=O)Nc2ccc(Br)cc23)cc1` (some centres undefined) it is 22.6% (inactive).
The figure for `CN1CCN(Cc2ccc(C(=O)Nc3cccc(Nc4ccc5cc(O)ccc5n4)c3)cc2C(F)(F)F)CC1` is 26.3% (inactive); for `Brc1ccc(/C=N/Nc2ncnc3sc4c(c23)CCN(Cc2ccccc2)C4)cc1` it is 107% (inactive); for `COc1ccc(C(C)=C(c2ccc(OCCCN(C)C)cc2)c2ccc(OCCCN(C)C)cc2)cc1` it is -99.5% (active).
The value for `C=C(C)[C@@H]1CC[C@]2(C(=O)OC)CC[C@]3(C)[C@H](CC[C@@H]4[C@@]5(C)CC[C@H](N)C(C)(C)[C@@H]5CC[C@]43C)[C@@H]12` was -54.8% (active); that for `CS(=O)(=O)Nc1ccc(-c2ccc3c(c2)ncn3-c2ccc(NC(=O)Nc3ccc(Br)cc3)cc2)cc1` was 1.06% (active).
